# The full list was thinned out, with hits kept by preference.
# VACV Venus inh = inhibitors of vaccinia virus (Venus reporter); Vaccinia virus Venus reporter expression, fluorescence; Potency, µM (series often up to 36.5 µM), for inactives: at the top dose activity change, negative = inhibition, hits mostly inhibitors; 0.46% of 330,000 active; AID 720580; calls by dose curve; tested in A549 cells; note: potency is the fitted concentration of half-maximal effect; % is set by controls: 0 for no effect and ±100 for the full control effect; nearly all actives have a fitted effect of over 30% in size
# CHX counter = counter-screen for Shiga toxin inhibitors: cycloheximide protein synthesis inhibition; cell reporter, cycloheximide protein synthesis inhibition counterscreen; AID 2314; 12% of 300,000 active; max response, %; in the data active = max response mostly above about 13%, no sharp cut-off; inactive = mostly below about 14%; note: read at 38.3 µM for the half of the compounds with a filed dose; 0% is about no effect
# MARV entry inh = Marburg virus entry inhibition. Marburg virus pseudotyped entry inhibition, cell reporter. Potency, µM (doses to about 37.8 µM), for inactives: at the highest dose activity change, negative = inhibition, usual class: inhibitors. 1.8% of 300,000 active; calls by dose curve; tested in HEK293 cells; note: potency is the fitted concentration of half-maximal effect; % is set by controls: 0 for no effect and ±100 for the full control effect
# VACV mCherry inh = inhibitors of vaccinia virus infection (mCherry reporter signal); Vaccinia virus mCherry reporter infection, fluorescence; Potency, µM (doses to about 36.5 µM), for the others: at the top dose activity change, negative = inhibition, most hits filed as inhibitors; 0.63% of 310,000 active; AID 720579; calls by dose curve; tested in A549 cells; note: potency is the fitted concentration of half-maximal effect; % is set by controls: 0 for no effect and ±100 for the full control effect; nearly all actives have a fitted effect of over 35% in size
# Shiga inhibitor = Shiga toxin inhibition. Vero cells, Shiga toxin protein synthesis inhibition reporter. inhibition, % at 38.7 µM. 9.2% of 290,000 active; in the data active = inhibition mostly above about 28%, no sharp cut-off; inactive = mostly below about 43%; note: 0% is about no effect
# Lassa entry inh = inhibitors of Lassa virus binding or cell entry; AID 540256; Potency, µM (series often up to 37.9 µM), without a hit: at the highest dose activity change, negative = inhibition, usual class: inhibitors; 1.2% of 300,000 active; Lassa virus pseudotype entry inhibition, cell reporter; calls by dose curve; tested in HEK293 cells; note: potency is the fitted concentration of half-maximal effect; % is set by controls: 0 for no effect and ±100 for the full control effect; nearly all actives have a fitted effect of over 50% in size
# The depositor's hits bear a star; i = inactive; ? = inconclusive; nt = no result given; ! = not active in a repeat; [ ] = dose if it differs, or a comment.
SMILES,VACV Venus inh,CHX counter,MARV entry inh,VACV mCherry inh,Shiga inhibitor,Lassa entry inh
Cc1ccc(CSCC(=O)N2CCOCC2)cc1,-4%,20*,?,-13%,34,18%
O=C1CSC(=S)N1/N=C/c1ccc2c(c1)OCCO2,9%,35*,?,-26%,57*,5%[46.1 µM]
Cc1cnc(C(=O)Nc2ccc(N3CCOCC3)cc2)cn1,-5%,22*,?,i,66*,28%[14.3 µM]
CN1C(=O)c2ccccc2Sc2ccc(NC(=O)N3CCN(c4ccc(F)cc4)CC3)cc21,?,nt,?,?,nt,-19%[46.1 µM]
O=C(Nc1ccc(O)cc1)c1ccc(C(=O)c2ccccc2)o1,-16%,23,-5%,-24%,55*,?
COc1ccc(S(=O)(=O)NCc2cccnc2)c(Cl)c1Cl,-19%,nt,nt,-27%,nt,nt
CC(=O)Nc1ccc(NC(=O)C(C)OC(=O)c2cc(S(=O)(=O)N(C)C)ccc2N2CCCC2)cc1 (stereo not given),-10%,nt,-7%,i,nt,22%
Nc1ccc2nc(-c3ccccn3)[nH]c2c1,-18%,29*,?,nt,53*,?
CC(/C=N/NC(=O)c1cccnc1)=C\c1ccco1,-7%,14*,3%,i,35,?
c1c2c(cc3sc(N4CCOCC4)nc13)OCCO2,nt,14*,?,nt,48,5.2µM*
COc1nc(-c2ccccc2)ccc1-c1noc(-c2ccccc2)n1,-24%,11,?,nt,42,17%
CCOC(=O)c1cc(C)nnc1C(=O)OCC,-11%,nt,nt,i,nt,nt
CCCC(O)(c1ccc(Cl)cc1)C(CN1CCOCC1)c1ccc(Cl)cc1 (stereo not given),-5%,-8,7.9µM*,i,-8,-16%[46.1 µM]
OCCN(CC#CCn1c2ccccc2c2ccccc21)CCO,nt,-1,nt,nt,11,nt
CCOc1ccccc1NC(=O)c1cc(-c2cc(OC)c(OC)c(OC)c2)nc2ccccc12,-10%,-4,?,i,9,11µM*
CCOc1ccc(-c2ccc(CO)o2)cc1N,-6%,nt,nt,-19%,nt,-30%[46.1 µM]
Cc1ccc2c(c1)N=C(c1ccc(F)cc1)CO2,-17%,41*,?,nt,111*,4%
COc1ccc(/C=C/c2nnc(NC(=O)C(C)(C)C)s2)cc1,-15%[7.34 µM],22*,9%[46.1 µM],-2%[7.34 µM],26,7%
COc1ccc(CC(=O)NC(=S)Nc2ccc(S(N)(=O)=O)cc2)cc1,-3%,2,?,-20%,-9,25%
COc1nc(NCc2cccnc2)nc(NC2CCCCC2)n1,-9%,71*,-2%,-14%,35*,14%
Cc1cccc(C(=O)NNC(=O)C2CCN(C(=O)OC(C)(C)C)CC2)c1,nt,6,nt,nt,-10,nt
COC(=O)c1n[nH]c2ccccc12,-15%,-3,0%[46.1 µM],nt,-12,17%
CC(C)(C)c1ccc(-c2noc(CCC(N)=O)n2)cc1,nt,35*,1.5µM*,nt,72*,?
COc1ccc(NC(=O)c2ccc(NC(=O)c3cccnc3)cc2)cc1,-10%,nt,nt,i,nt,nt
CC1CC(c2ccccc2)=Nc2ccccc2N1 (stereo not given),2%,46*,3%,-11%,54*,-1%
SMILES,VACV Venus inh,CHX counter,MARV entry inh,VACV mCherry inh,Shiga inhibitor,Lassa entry inh
COc1ccccc1/C=C/C=N/NC(=O)Cc1cccs1,-15%,42*,?,-20%,73*,0.12µM*
C/C(=N\Nc1nc(C)cc(C)n1)c1ccc(C)o1,-9%,21*,-19%,-14%,29,1%
COc1ccc(C(=O)O)cc1OC,-12%,nt,nt,-4%,nt,nt
CCc1ccc(OCC(=O)O/N=C(\N)c2cccnc2)cc1,-9%,32*,0%,i,44*,19%
Cc1ccc(N2C(=O)CC(c3c[nH]c4ccccc34)C2=O)cc1 (stereo not given),4%,15,7%[46.1 µM],i,20,14%[46.1 µM]
COc1ccc(S(=O)(=O)Nc2cc(SCC(=O)O)c(O)c3ccccc23)cc1,nt,1,0%,nt,-8,nt
Cc1ccc(CC(=O)Nc2cccc(C(=O)Nc3c(C)n(C)n(-c4ccccc4)c3=O)c2)cc1C,-20%,nt,nt,i,nt,nt
C/C(=N\NC(=O)Nc1ccccc1)c1ccccc1,-12%,20*,?,-18%,32,23%
COc1cccc(C(=O)Nc2ccc(NC(=O)C3CC3)nc2)c1,1%,18*,0%[46.1 µM],-3%,24,-2%[46.1 µM]
Cc1cc(C)c2c(-n3cccc3)c(C(=O)NCCc3ccccc3)sc2n1,-7%,nt,1%[46.1 µM],-12%,nt,17%[46.1 µM]
COc1ccc(-c2cc(C(=O)N3CCOCC3)no2)cc1,-6%,30*,?,i,49,?
CCN1CCN(CC(=O)Nc2ccc(OC(F)(F)F)cc2)CC1,-15%,-4,1%,i,-4,9%
Nc1nonc1-c1nc2ccccc2[nH]1,?,9,4%[46.1 µM],-7%,23,2%
COc1ccc(CCNC(=O)CCn2c(=O)c3ccccc3n(Cc3ccccc3F)c2=O)cc1OC,1%,nt,-2%[46.1 µM],12%,nt,-15%[46.1 µM]
Cc1ccccc1Nc1c(-c2ccc(N3CCOCC3)cc2)nc2cnccn12,9%,25*,?,?,73,-4%[46.1 µM]
Cc1ccccc1NC(=NCCCN1CC1)Nc1ccccc1C,?,nt,2.2µM*,-27%,nt,13µM*
CC(C)C(=O)Nc1ccc(-c2nc3ncccc3o2)cc1,nt,29*,nt,nt,41*,nt
O=C(NCC1CCCO1)Nc1cc(Cl)cc(Cl)c1 (stereo not given),-22%,6,nt,-9%,21,nt
C1CNC(C23CC4CC(CC(C4)C2)C3)=N1,-7%,25,7%[46.1 µM],i,56*,8%[46.1 µM]
COC(=O)c1cc2oc3ccccc3c2n1Cc1ccc(Cl)cc1,-9%,nt,?,-6%,nt,nt
CN(C)C(=O)C(Sc1ccc(S(=O)(=O)N2CCCC2)cn1)c1ccccc1 (stereo not given),-12%,nt,?,-25%,nt,-19%
COc1ccc(NC(=O)Nc2ccc3c(c2)CCC3)c(OC)c1,nt,9,nt,nt,30,nt
COCCn1c(C)cc(O)c(C(c2ccccc2)N2CCN(C)CC2)c1=O (stereo not given),0%,nt,nt,-14%,nt,-3%[46.1 µM]
CN(CCc1nc2ccc(Cl)cc2[nH]1)Cc1nc(CC2CC2)no1,nt,-1,nt,nt,-10,nt
COc1cccc(C(=O)Nc2ccccc2)c1,nt,35*,9%,nt,64*,3%

# Assay outcomes from PubChem.
